40 compounds from PubChem BioAssay AID1347146 (National Center for Advancing Translational Sciences (NCATS), 2019) can be followed below.

Each structure is given as a SMILES string. Results filed as inconclusive are left out. The source made the active and inactive calls. Calls come from the whole dose curve; as a rule, active = well fitted inhibition curve with a large enough effect; inconclusive = small, poorly fitted or top-dose-only effect; inactive = no such curve, though single readings can be large or run the other way.
Potency is the fitted concentration of half-maximal effect.

In this experiment the target is Nicotinamide N-methyltransferase (Homo sapiens) (UniProt P40261). Briefly: qHTS Assay for Inhibitors of N-terminal methyltransferase 1 (NTMT1): NNMT MTaseGlo counterscreen assay. To be noted: NNMT enzyme, MTase-Glo luminescence counterscreen; series mostly up to 57.1 µM; activity change, negative = inhibition: at the top concentration. The text has this: Assay Submitter (PI): Rong Huang Ph.D, Purdue University, West Lafayette, IN 47907
Sequence of Nicotinamide N-methyltransferase (Homo sapiens) (P40261 whole entry, looked up): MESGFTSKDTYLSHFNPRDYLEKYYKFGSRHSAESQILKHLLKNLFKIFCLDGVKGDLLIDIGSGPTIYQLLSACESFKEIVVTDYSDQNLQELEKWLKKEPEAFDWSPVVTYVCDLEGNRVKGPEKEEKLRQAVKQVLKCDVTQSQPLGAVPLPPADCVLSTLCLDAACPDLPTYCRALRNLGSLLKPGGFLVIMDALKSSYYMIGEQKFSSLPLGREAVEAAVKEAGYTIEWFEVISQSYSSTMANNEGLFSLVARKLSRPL
The N-terminal methytransferase 1 is the first methyltransferase that methylates protein alpha-N-amines and plays an important role in regulating cell mitosis, chromatin interactions and DNA repair. It is observed to be over-expressed in various cancer patient tissues like malignant melanoma and colorectal cancer tissues. Knockdown of NTMT1 in cancer cells causes cell mitotic defects and enhances sensitivity to DNA damaging chemotherapeutics. […] These critical cellular processes in which NTMT1 is implicated, coupled with emerging links to cellular dysfunction, strengthen the inference that NTMT1 is a compelling novel anticancer target. Progress have been made in understanding the molecular properties of NTMT1 and the biological consequences of protein alpha-N-terminal methylation, but there are no specific small molecule probes available for NTMT1 to fully characterize its MTase activity. To address this unmet need, a panel of assay is created and established to enable quantitative high-throughput screening (qHTS) for novel, potent, and selective small molecule NTMT1 inhibitors. Two orthogonal qHTS that use different reagents (ThioGlo vs. MTaseGlo) are developed for primary robotic screening against the NCATS chemical library of more than 400,000 small molecules. Identified inhibitors are reacquired, validated, and further characterized.
MTaseGlo Assay is a luminescence screen that measure the activity of methyltransferases based on the reaction product S-adenosyl homocysteine (SAH). The substrate SAM is converted to SAH upon enzyme activation. MTase-Glo reagent and detection solution convert SAH to ATP and measure the light from the luciferase reaction. Nicotinamide N-methyltransferase (NNMT) is a cystolic enzyme that catalyzes the transfer of a methyl group from the co-factor SAM onto the substrate, nicotinamide (NA) to form 1-methyl-nicotinamide (MNA) and SAH. NNMT MTaseGlo assay is used as a counterscreen to evaluate selectivity of identified inhibitors.
Early Translation Branch (ETB)
National Center for Advancing Translational Sciences (NCATS)
National Institute of Health (NIH)
NNMT enzyme, SAM, NA, and control is provided by the Huang laboratory.
In brief, 3 µL of enzyme mixture (final concentrations of 125 nM and 100 µM for NNMT and SAM, respectively) into all wells of a 1,536-well solid-bottom white plate (Greiner Bio One, Monroe, NC). 23 nL of DMSO or compound (final concentration range 234 nM to 143 microM) was transferred via Wako Pin-tool (Wako Automation, Richmond, VA) and incubated (RT) for ~15 minutes. Next, 1 µL of substrate (final concentration 1 µM NA) or buffer was dispensed, and the reaction proceeded for 30 minutes (RT, protected from light) followed by a 1 microL addition of [5X] MTase-Glo Reagent(R). Samples were incubated (RT, protected from light) for 30 minutes to allow for SAH to be converted to ADP, followed by a 5 microL addition of [1X] MTase-Glo Detection Solution(R) to allow for ADP to be converted to ATP, which was then detected with a luciferase reaction. Samples were centrifuged for 15 seconds at 1,000 RPM's, followed by a RT incubation for 30 minutes. Plates were then read using Luminescence optics on a ViewLux detector. Data were normalized to no-enzyme (0% activity) and no-inhibitor (DMSO; 100%) controls, and the resulting percent inhibition data were fitted to a 4-parameter Hill equation using Graphpad Prism.
(Quantitative high-throughput screening tests each substance at several concentrations.)
Regarding `CC[N+](CC)(CC)CCOc1cccc(OCC[N+](CC)(CC)CC)c1OCC[N+](CC)(CC)CC`, the “activity change, negative = inhibition” value was -11.5% (inactive).
The same measure, in the same setting: in the case of `O=C1NC(=O)C(=Cc2ccc(-c3ccc(F)cc3O)o2)S1` it was -13.8% (inactive).
For `O=C1Nc2ccc(I)cc2/C1=C/c1cc(Br)c(O)c(Br)c1`, the Potency is 25.1 µM (active).
Regarding `CCNC(=O)[C@H]1O[C@H](n2cnc3c(N)nc(NCCc4ccc(CCC(=O)O)cc4)nc32)[C@@H](O)[C@@H]1O`, the “activity change, negative = inhibition” value is -13.3% (inactive).
Regarding `Nc1ncnc2c1[nH]c(=S)n2C1OC(CO)C(O)C1O` (stereo not given), the “activity change, negative = inhibition” value was 25.9% (inactive).
On the same count and under the same terms, in the case of `N#C/C(=C\c1ccc(O)c(O)c1)C(=O)Nc1ccccc1` it was -21.1% (inactive).
Turning to `CCCCC#Cc1nc(NC)c2ncn([C@@H]3O[C@H](CO)[C@@H](O)[C@H]3O)c2n1`, the “activity change, negative = inhibition” value was -8.74% (inactive).
Same read-out and setting: then `Nc1nc2ccc(Cl)cc2c2nc(-c3ccco3)nn12`, with -8.24% (inactive); and `Brc1c(NC2=NCCN2)ccc2nccnc12`, with -12.4% (inactive); and `S=C(Nc1ccccc1)Nc1nccs1`, with -18.7% (inactive).
As to `O=C1Cc2c([nH]c3ccc(Br)cc23)-c2ccccc2N1`, the “activity change, negative = inhibition” value is -5.93% (inactive).
Consider `Cc1ccc(O)c(N=Nc2ccccc2)n1`, for which the Potency was 14.1 µM (active).
As to `OC[C@H]1O[C@@H](n2cnc3c(NCc4ccco4)ncnc32)[C@H](O)[C@@H]1O`, the “activity change, negative = inhibition” value was 48.5% (inactive).
Still for that read-out and setting: in the case of `Cc1cccc(C)c1OCC(N)C(C)C` (stereo not given) it was -3.53% (inactive).
`Nc1ncnc2c1ncn2[C@@H]1O[C@H](CO)[C@@H](O)[C@H]1O`: the Potency result is “inactive”.
`COC(=O)[C@@H]1[C@H]2C[C@H]3c4[nH]c5ccccc5c4CCN3C[C@@H]2CC[C@@H]1O`: the “activity change, negative = inhibition” value was -4.61% (inactive).
With `CC(C)(C)c1ccc(S(=O)(=O)/C=C\C#N)cc1`, the Potency was 11.2 µM (active).
On to `CCCc1cc(C)[nH]c(=O)c1CNC(=O)c1cc(-c2ccc(N3CCN(C(C)C)CC3)nc2)cc2c1cnn2C(C)C`, for which the “activity change, negative = inhibition” value was -18% (inactive).
Same read-out and setting: in the case of `OCC1OC(n2cnc3c(NCc4ccco4)ncnc32)C(O)C1O` (stereo not given) it was 50.2% (inactive).
Still for that read-out and setting: then `OCCNc1ncnc2c1ncn2[C@@H]1O[C@@H](CO)[C@H](O)[C@@H]1O`, with 31.2% (inactive); and `N#CC(C#N)=C(N)/C(C#N)=C/c1ccc(O)cc1`, with -11% (inactive); and `COc1cc2nc(N3CCOCC3)nc(NC(C)C)c2cc1OC`, with -19.8% (inactive).
On the same count and under the same terms, in the case of `CN(C)CCCN1c2ccccc2Sc2ccc(Cl)cc21` it was -18.9% (inactive); in that of `c1cc(CN2CCCCC2)cc(OCCCNc2nc3ccccc3s2)c1`, -18.2% (inactive); in that of `Nc1ncnc2c1ncn2[C@@H]1O[C@H](COP(=O)(O)OP(=O)(O)OC[C@H]2OC(O)[C@H](O)[C@@H]2O)[C@@H](O)[C@H]1O` (stereo not given in full), 326% (inactive).
Take `CN(C)c1ccc(/C=C2\C(=O)Nc3ccccc32)cc1`: the Potency is 10 µM (active).
Consider `CCN(CC)CCNC(=O)c1c(C)[nH]c(/C=C2\C(=O)Nc3ccc(F)cc32)c1C`, for which the “activity change, negative = inhibition” value was -14.6% (inactive).
Still for that read-out and setting: in the case of `O=S(=O)(c1cccc2c(Cl)cccc12)N1CCCNCC1` it was -28.2% (inactive).
The same measure, in the same setting: then `OCCN1CCN(CC/C=C2/c3ccccc3Sc3ccc(C(F)(F)F)cc32)CC1`, with -10.3% (inactive); and `COc1cc2nc(N3CCCN(C)CC3)nc(NC3CCN(Cc4ccccc4)CC3)c2cc1OC`, with -0.648% (inactive); and `O=[N+]([O-])c1ccc(-c2nc(-c3ccc(F)cc3)c(-c3ccncc3)[nH]2)cc1`, with -15.3% (inactive).
On to `CC#C[C@]1(O)CC[C@H]2[C@@H]3CCC4=CC(=O)CCC4=C3[C@@H](c3ccc(N(C)C)cc3)C[C@@]21C`, for which the “activity change, negative = inhibition” value was -9.63% (inactive).
Still for that read-out and setting: in the case of `CC(=O)c1ccc2c(c1)N(CCCN(C)C)c1ccccc1S2` it was -29% (inactive).
For the compound `O=c1c(O)c(-c2ccc(O)c(O)c2)oc2cc(O)cc(O)c12`, the Potency result is “inactive”.
Regarding `CN(C)CCCc1cc(C(=O)Nc2ccc(-c3ccncc3)cc2)ccc1O`, the “activity change, negative = inhibition” value is -9.81% (inactive).
On to `C[C@]12C[C@H](O)[C@H]3[C@@H](CCC4=CC(=O)CC[C@@]43C)[C@@H]1CC[C@@H]2C(=O)CO`, for which the “activity change, negative = inhibition” value was -13.2% (inactive).
On the same count and under the same terms, in the case of `Nc1nc(Cl)nc2c1ncn2[C@@H]1O[C@H](CO)[C@@H](O)[C@@H]1F` it was -14.4% [at 114 µM] (inactive); in that of `Nc1[nH]c(=O)nc2c1ncn2C1OC(CO)C(O)C1O` (stereo not given), -17% (inactive).
Same read-out and setting: in the case of `C[N+]1(C)CCC(OC(=O)C(c2ccccc2)c2ccccc2)CC1` it was -7.96% (inactive); in that of `CN(C)CCCN1c2ccccc2Sc2ccccc21`, -9.98% (inactive).
